Experimental data reported in PubChem BioAssay (NCATS).
Results filed as inconclusive are left out. Calls of active or inactive are those of the source. Calls follow the shape of the dose curve; as a rule, active = well fitted curve in the direction sought with a large enough effect; inconclusive = small, poorly fitted or top-dose-only effect, or another doubt; inactive = no such curve, though single readings can be large; an effect the other way counts as inactive or inconclusive.

Key:
[1] = Quantitative High-Throughput drug screen in 47 multiple myeloma cell lines against the NCATS MIPE library collection: KHM11_PLB cell viability assay (AID 1918962); also: nearly all actives have a fitted effect of over 35% in size
Outline: (§1)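 Viability readout: CellTiter-Glo luminescence following 5 min room-temperature incubation with reagent. Prior exposure: 48 h, 37C, humidified 5% CO2, 500 cells per well.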

[2] = Quantitative High-Throughput drug screen in 47 multiple myeloma cell lines against the NCATS MIPE library collection: JIM3_ECACC cell viability assay (AID 1918963; also: nearly all actives have a fitted effect of over 35% in size)
Outline: as §1

[3] = Quantitative High-Throughput drug screen in 47 multiple myeloma cell lines against the NCATS MIPE library collection: JJN3_DSMZ cell viability assay (AID 1918966; also: nearly all actives have a fitted effect of over 50% in size)
Outline: (§2)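 We plated 500 myeloma cells per well, pinned in MIPE 4.0 compounds, and incubated for 48 hours at 37C. ATP was then quantified with CellTiter-Glo, with DMSO and media-only wells defining 100% and 0%.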

[4] = Quantitative High-Throughput drug screen in 47 multiple myeloma cell lines against the NCATS MIPE library collection: H1112_PLB cell viability assay (AID 1918967; also: nearly all actives have a fitted effect of over 30% in size)
Outline: as §2

[5] = Quantitative High-Throughput drug screen in 47 multiple myeloma cell lines against the NCATS MIPE library collection: KMS12BM_JCRB cell viability assay (AID 1918971); also: nearly all actives have a fitted effect of over 35% in size
Outline: (§3)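 Relative luminescence from CellTiter-Glo served as the viability signal, referenced to DMSO-treated (100%) and cell-free medium (0%) controls. Treatment lasted 48 hours at 37C with 500 cells per well.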

[6] = Quantitative High-Throughput drug screen in 47 multiple myeloma cell lines against the NCATS MIPE library collection: KMS20_JCRB cell viability assay (AID 1918973); also: nearly all actives have a fitted effect of over 45% in size
Outline: as §2

[7] = Quantitative High-Throughput drug screen in 47 multiple myeloma cell lines against the NCATS MIPE library collection: KMS26_JCRB cell viability assay (AID 1918975); also: nearly all actives have a fitted effect of over 45% in size
Outline: as §3

[8] = Quantitative High-Throughput drug screen in 47 multiple myeloma cell lines against the NCATS MIPE library collection: MMM1_PLB cell viability assay (AID 1918976); also: nearly all actives have a fitted effect of over 35% in size
Outline: (§4)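 MIPE 4.0 approved/investigational drugs; 500 cells/well; 48 h 37 °C humidified 5% CO2; CTG luminescence readout; DMSO = 100%, media = 0% viability.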

[9] = Quantitative High-Throughput drug screen in 47 multiple myeloma cell lines against the NCATS MIPE library collection: MOLP8_DSMZ cell viability assay (AID 1918977); also: nearly all actives have a fitted effect of over 45% in size
Outline: as §4

[10] = Quantitative High-Throughput drug screen in 47 multiple myeloma cell lines against the NCATS MIPE library collection: NCIH929_DSMZ cell viability assay (AID 1918978); also: nearly all actives have a fitted effect of over 35% in size
Outline: as §4

[11] = Quantitative High-Throughput drug screen in 47 multiple myeloma cell lines against the NCATS MIPE library collection: OCIMY1_PLB cell viability assay (AID 1918979); also: nearly all actives have a fitted effect of over 35% in size
Outline: as §4

[12] = Quantitative High-Throughput drug screen in 47 multiple myeloma cell lines against the NCATS MIPE library collection: MM1S_ATCC cell viability assay (AID 1918980); also: nearly all actives have a fitted effect of over 45% in size
Outline: as §4

[13] = Quantitative High-Throughput drug screen in 47 multiple myeloma cell lines against the NCATS MIPE library collection: MM1R_ATCC cell viability assay (AID 1918981); also: nearly all actives have a fitted effect of over 35% in size
Outline: as §4

[14] = Quantitative High-Throughput drug screen in 47 multiple myeloma cell lines against the NCATS MIPE library collection: LP1_DSMZ cell viability assay (AID 1918982); also: nearly all actives have a fitted effect of over 35% in size
Outline: as §4

[15] = Quantitative High-Throughput drug screen in 47 multiple myeloma cell lines against the NCATS MIPE library collection: KMS27_JCRB cell viability assay (AID 1918970); also: nearly all actives have a fitted effect of over 30% in size
Outline: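 Each line is seeded at 500 cells per well and treated with library compounds for 48 hours under 37 °C, 5% CO2. CellTiter-Glo is then added for 5 min at room temperature before median relative luminescence is recorded.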

[16] = Quantitative High-Throughput drug screen in 47 multiple myeloma cell lines against the NCATS MIPE library collection: KMS12PE_JCRB cell viability assay (AID 1918972); also: nearly all actives have a fitted effect of over 30% in size
Outline: (§5)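 Approved and investigational drugs from MIPE 4.0 were added by pin tool to 500 cells per well. After 48 hours at 37C, ATP-based CellTiter-Glo luminescence indicated remaining viability.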

[17] = Quantitative High-Throughput drug screen in 47 multiple myeloma cell lines against the NCATS MIPE library collection: INA6_PLB cell viability assay (AID 1918965; also: nearly all actives have a fitted effect of over 55% in size)
Outline: as §5

[18] = Quantitative High-Throughput drug screen in 47 multiple myeloma cell lines against the NCATS MIPE library collection: KMS21BM_JCRB cell viability assay (AID 1918974); conditions: ATP luminescence, 48 h; viability: at 45.8 µM (top of the series) unless noted
Outline: as §2

[19] = Quantitative High-Throughput drug screen in 47 multiple myeloma cell lines against the NCATS MIPE library collection: JIM1_ECACC cell viability assay (AID 1918964)
Outline: as §2

[20] = Quantitative High-Throughput drug screen in 47 multiple myeloma cell lines against the NCATS MIPE library collection: Karpas25_ECACC cell viability assay (AID 1918968; also: nearly all actives have a fitted effect of over 35% in size)
Outline: as §2
Potency is read from the fitted curve at half-maximal effect.

SMILES | Potency [1] | Potency [2] | Potency [3] | Potency [4] | Potency [5] | Potency [6] | Potency [7] | Potency [8] | Potency [9] | Potency [10] | Potency [11] | Potency [12] | Potency [13] | Potency [14] | Potency [15] | Potency [16] | Potency [17] | Potency [18] | Potency [19] | Potency [20]
CCCCc1nc2cc(C=CC(=O)NO)ccc2n1CCN(CC)CC | 1.48 µM (active) | 2.64 µM (active) | 0.743 µM (active) | 1.87 µM (active) | 0.059 µM (active) | 0.209 µM (active) | 0.526 µM (active) | 0.418 µM (active) | 0.132 µM (active) | 0.935 µM (active) | 1.66 µM (active) | 0.526 µM (active) | 0.235 µM (active) | 0.0743 µM (active) | – | – | – | – | – | –
CC(=O)Nc1sc2c(c1-c1nc3ccccc3s1)CNC2 | 26.4 µM (active) | 18.7 µM (active) | 16.6 µM (active) | – | 11.8 µM (active) | 16.6 µM (active) | 16.6 µM (active) | 14.8 µM (active) | 5.9 µM (active) | 16.6 µM (active) | – | 14.8 µM (active) | – | 18.7 µM (active) | inactive | 20.9 µM (active) | – | – | – | –
CC(C)(C)OC(=O)Nc1ccc(-c2cc(C(=O)NCCCCCCC(=O)NO)no2)cc1 | 5.9 µM (active) | 3.72 µM (active) | 2.35 µM (active) | – | – | 2.64 µM (active) | 3.72 µM (active) | – | – | 1.66 µM (active) | – | 2.35 µM (active) | 1.87 µM (active) | – | – | 0.935 µM (active) | 0.469 µM (active) | 0.935 µM (active) | – | –
CN(c1ncccc1CNc1nc(Nc2ccc3c(c2)CC(=O)N3)ncc1C(F)(F)F)S(C)(=O)=O | 2.96 µM (active) | – | 2.64 µM (active) | 5.9 µM (active) | 9.35 µM (active) | 3.32 µM (active) | 7.43 µM (active) | 7.43 µM (active) | 4.18 µM (active) | 2.96 µM (active) | 13.2 µM (active) | 6.62 µM (active) | 6.62 µM (active) | 8.33 µM (active) | 2.64 µM (active) | 8.33 µM (active) | 2.64 µM (active) | – | 3.32 µM (active) | 3.32 µM (active)
NCC(=O)Nc1ccc(-n2nc(C(F)(F)F)cc2-c2ccc3c(ccc4ccccc43)c2)cc1 | 26.4 µM (active) | 18.7 µM (active) | 20.9 µM (active) | – | – | 9.35 µM (active) | – | 23.5 µM (active) | – | 16.6 µM (active) | – | – | – | 23.5 µM (active) | – | 0.526 µM (active) | 18.7 µM (active) | – | – | 16.6 µM (active)
CCCCN1CCC(CNC(=O)c2c3n(c4ccccc24)CCCO3)CC1 | 11.8 µM (active) | 18.7 µM (active) | 2.09 µM (active) | 9.35 µM (active) | – | 13.2 µM (active) | – | 5.26 µM (active) | – | 4.69 µM (active) | – | 3.72 µM (active) | – | – | – | – | – | – | – | 8.33 µM (active)
Nc1nc(NCCNc2ncc(-n3ccnc3)c(-c3ccc(Cl)cc3Cl)n2)ccc1[N+](=O)[O-] | 5.26 µM (active) | 5.26 µM (active) | 6.62 µM (active) | – | – | 9.35 µM (active) | 16.6 µM (active) | – | 16.6 µM (active) | 1.18 µM (active) | – | 2.35 µM (active) | – | 11.8 µM (active) | – | – | 1.18 µM (active) | – | – | 1.48 µM (active)
CNC(=O)c1ccccc1Nc1nc(Nc2ccc(N3CCOCC3)cc2OC)ncc1Cl | 7.43 µM (active) | – | 3.72 µM (active) | – | 13.2 µM (active) | 2.35 µM (active) | 0.418 µM (active) | 0.526 µM (active) | 14.8 µM (active) | 0.166 µM (active) | – | 0.662 µM (active) | – | – | 0.132 µM (active) | 1.05 µM (active) | – | 0.209 µM (active) | 0.105 µM (active) | 0.209 µM (active)
Cc1cnc(-c2cnc(NCCNc3ccc(C#N)cn3)nc2-c2ccc(Cl)cc2Cl)[nH]1 | 16.6 µM (active) | – | – | – | – | – | – | – | – | 10.5 µM (active) | – | – | – | – | inactive | – | 2.35 µM (active) | – | inactive | 5.9 µM (active)
COc1cc2c(Nc3ccc(NC(=O)c4ccccc4)cc3)ncnc2cc1OCCCN1CCOCC1 | 8.33 µM (active) | – | 23.5 µM (active) | – | – | 10.5 µM (active) | 37.2 µM (active) | – | – | 16.6 µM (active) | 23.5 µM (active) | – | 23.5 µM (active) | – | – | – | 11.8 µM (active) | – | inactive | –
Nc1nccc(Oc2ccc(NC(=O)c3c[nH]cc(-c4ccc(F)cc4)c3=O)cc2F)c1Cl | 18.7 µM (active) | – | 20.9 µM (active) | 20.9 µM (active) | 16.6 µM (active) | – | 33.2 µM (active) | 23.5 µM (active) | 20.9 µM (active) | 20.9 µM (active) | – | 1.18 µM (active) | 2.35 µM (active) | 18.7 µM (active) | – | inactive | 18.7 µM (active) | – | – | 16.6 µM (active)
COC(=O)[C@]12CCC(C)(C)C[C@@H]1[C@@H]1C(=O)C=C3[C@@]4(C)C=C(C#N)C(=O)C(C)(C)[C@@H]4CC[C@@]3(C)[C@]1(C)CC2 | 0.469 µM (active) | – | 0.526 µM (active) | 0.418 µM (active) | 0.526 µM (active) | 0.296 µM (active) | 0.209 µM (active) | 1.32 µM (active) | 0.209 µM (active) | 0.235 µM (active) | 0.743 µM (active) | 0.418 µM (active) | 0.264 µM (active) | 0.743 µM (active) | 0.526 µM (active) | 0.662 µM (active) | – | 0.0743 µM (active) | 0.418 µM (active) | 0.209 µM (active)
